These results are taken from PubChem BioAssay AID504635 (The Scripps Research Institute Molecular Screening Center, 2011).

This is one part of the list. A number with no mark means an inactive call. Rule as the data show it: active = inhibition above about 18%; inactive = the rest.

Broadly, the inhibition is the drop in the measured response relative to a control, in per cent.

The target in the assay is Troponin I, cardiac muscle (Homo sapiens) + Troponin T, cardiac muscle (Homo sapiens) + Troponin C, slow skeletal and cardiac muscles (Homo sapiens) (UniProt P19429+P45379+P63316). Kind of assay: cardiac RTF calcium sensitivity inhibitors, confirmation, biochemical, fluorescence readout (AID 504635). The note with it: reconstituted cardiac thin filaments, at 7.15 µM, hits give high values.

As for `COC1=C[C@@H]2[C@@H]3Cc4ccc(OC)c(O)c4[C@]2(CCN3C)CC1=O`, the inhibition is -1.97%.
